# aSyn yeast inh: inhibitors of alpha-synuclein toxicity in yeast | Yeast expressing alpha-synuclein, growth rescue, BacTiter-Glo, 24 h | Potency, µM (titrated, usually from 46.1 µM), for inactives: at the top dose growth rescue (activation), actives largely listed as activators | actives 0.14% (n = 370,000) | AID 652106; further: % of control where 0% means no effect; nearly all actives have a fitted effect of over 65% in size
#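 Readout is rescue of growth in alpha-synuclein-expressing yeast, so inhibitors of toxicity appear as activators. Growth after 24 hr at 30 deg C in galactose medium is quantified by luminescence.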
# FUS yeast rescue: FUS proteinopathy suppression in yeast; S. cerevisiae FUS-expressing, growth rescue, OD600, 24 h; Potency, µM (series often up to 76.6 µM), usual class: activators; actives 0.24% (n = 390,000);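 further: plate controls were DMSO vehicle for no effect and reference control for full effect; nearly all actives have a fitted effect of over 55% in size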
#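 Yeast FUS proteinopathy model; galactose-induced FUS (2%), starting OD 0.005. Cpds in dilution series, 24hr, 30C, 99% humidity. Abs 600 nm growth. Pos ctrl CP55940 (top 92uM final); neg ctrl DMSO.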
# TDP-43 yeast inh: rescues yeast growth from TDP-43 toxicity | TDP-43 expressing yeast growth rescue, BacTiter-Glo, 24 h | Potency, µM (highest dose often 46.1 µM), for inactives: at the highest dose growth rescue (activation), most hits filed as activators | actives 1.8% (n = 410,000) | AID 652104; further: % of control where 0% means no effect; nearly all actives have a fitted effect of over 50% in size
#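 Yeast expressing TDP-43 (pregrown in raffinose, seeded at OD600=0.02 in galactose medium) exposed to compounds 24 hr at 30 deg C. Growth read by BacTiter-Glo luminescence; rescue of toxicity appears as increased signal.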
# A-T KAP1 phos: potential ataxia-telangiectasia treatments restoring KAP-1 phosphorylation | F2112 A-T fibroblasts, KAP-1 phosphorylation AlphaLISA; neocarzinostatin DNA damage 30 min before lysis | Potency, µM (titrated, usually from 57.5 µM), without a hit: at the highest dose activation, hits mostly activators | actives 0.19% (n = 320,000); further: % of control where 0% means no effect; nearly all actives have a fitted effect of over 45% in size
#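 ATM-like activity read as KAP-1 phosphorylation via AlphaLISA donor/acceptor antibody pairs after lysis and 6 hr at 25C. Cells were ATM-null patient fibroblasts (F2112, hTERT), dosed 60 min, then exposed to the DSB inducer NCS for 30 min.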
# Mito fusion act: blocks mitochondrial division or promotes mitochondrial fusion; S. cerevisiae fusion-defective mutant growth rescue, CellTiterGlo 48 h; actives 0.23% (n = 320,000); AID 485298; Potency, µM (doses to about 46.1 µM), for the others: at the top dose growth rescue (activation), usual class: activators; further: % of control where 0% means no effect; nearly all actives have a fitted effect of over 45% in size
#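 Temperature-sensitive fusion-defective S. cerevisiae (e.g. fzo1-1, mgm1-5) were grown with compound in YPEG medium (3% ethanol, 3% glycerol) for 48 hours at 37C. Growth rescue was measured as viability by CellTiterGlo luminescence after 10 minutes at ambient.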
# Abeta yeast res: compounds reversing amyloid beta toxicity in yeast. yeast expressing A-beta42, growth rescue, OD600, 48 h; response scale: 0% DMSO, 100% iron-clioquinol control. Potency, µM (titrated, usually from 46.1 µM), most hits filed as activators. actives 0.063% (n = 410,000); further: nearly all actives have a fitted effect of over 55% in size
#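 Yeast A-beta toxicity model in growth medium with pinned compounds, 48 h at 30 C; growth read as absorbance at 600 nm. Normalized to FeCl3/clioquinol equimolar mix (positive) and DMSO (negative).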
# Numbers without * were called inactive; i = inactive; ? = inconclusive; . = not tested or not shown; [ ] = remark or other dose. Sampled rows, rich in hits. Any-hit rate of the full collection: about 2.4%. The call rests on the fitted dose curve; in most records, active means well fitted curve in the direction sought with a large enough effect; inconclusive means small, poorly fitted or top-dose-only effect, or another doubt; inactive means no such curve, though single readings can be large; an effect the other way counts as inactive or inconclusive. Potency means the concentration at half of the fitted maximal effect.
SMILES,aSyn yeast inh,FUS yeast rescue,TDP-43 yeast inh,A-T KAP1 phos,Mito fusion act,Abeta yeast res
COc1ccc(NC(=O)COc2ccccc2)cc1Cl,-8%,i,11µM*,3%,?,i
COc1ccc(C=Nn2c(-c3n[nH]c4c3CCC4)n[nH]c2=S)cc1OCc1ccccc1,.,i,.,.,.,.
O=S(=O)(Cc1cc(Cl)nc(-c2ccccc2)n1)c1ccccc1,-8%,i,-10%,3%,16%,i
O=C1Nc2ccccc2/C1=N/N=C/c1cccc(O)c1,-1%,i,10%,0%,-5%,i
CCOC(=O)C1CCN(S(=O)(=O)c2ccc(OC)c(OC)c2)CC1,0%,i,-6%,1%,-3%,i
COc1ccc(OC)c(C2C(C(=O)c3ccc(C)o3)=C(O)C(=O)N2c2cc(C)on2)c1 (stereo not drawn),0%,32µM*,-9%,8%,-2%,i
C[C@@]12C(=O)Nc3ccc(F)cc3C(=O)N1[C@H]1c3ccccc3OC[C@@H]1[C@@H]2c1ccccc1,7%,?,14µM*,6%,.,i
O=C(CC1(O)C(=O)N(CCc2ccccc2)c2ccc(Br)cc21)c1ccccc1 (stereo not drawn),-13%,i,32µM*,.,.,i
O=C(NCc1ccccc1)c1csc(-c2cccnc2)n1,-1%,i,0%,2%,6%,i
CCCOc1ccc(CCC(=O)O)cc1,1%,i,14µM*,7%,-14%,i
COc1c2c(cc3oc(=O)ccc13)OC(C)(C)C=C2,23%,i,?,38%,-4%,i
O=C(N/N=C/C=C/c1ccccc1)NC1CCCCC1,?,i,18µM*,-1%,2%,?
O=c1c2ccccc2ncn1Cc1cccc2ccccc12,19%,i,11µM*,0%,22%,i
Cc1ccc(-c2onc(C)c2C)cc1S(=O)(=O)N1CCCCC1,.,i,22µM*,.,.,i
CCOc1ccc(-n2c(COc3ccc(C)cc3)nnc2SCC(=O)Nc2ccc(F)c(F)c2)cc1,.,i,.,.,.,.
CCc1ccc(C2=Nn3c(nnc3-c3cccs3)SC2)cc1,0%,i,11µM*,2%,-8%,i
CC(=O)Oc1ccc2c(=O)oc(-c3ccccc3)nc2c1,-6%,i,-17%[1.82 µM],-3%,0%,i
S=C(NCCCc1ccccc1)Nc1ccccc1,7%,i,29%,4%,-10%,20µM*
COc1ccc(CN2CNc3nc4ccccc4n3C2)cc1,.,i,15%,.,-2%,i
CCCc1ccc(OCC(=O)O)cc1,0%,i,-10%,5%,5%,i
Cc1ccc(-c2cc(C(=O)N/N=C/C=C/c3ccccc3)n[nH]2)s1,-3%,i,0%,0%,16µM*,i
CCCc1cc(-c2nc(N)ncc2-c2csc(C)n2)c(O)cc1OC,1%,i,13µM*,-8%,5%,i
O=C(Nc1ccccc1)C1C(c2ccccc2)C1(Cl)Cl (stereo not drawn),-11%,i,?,-2%,9%,i
O=C(Nc1nc(-c2cccs2)c(-c2cccs2)s1)C1CCCC1,-5%,.,14µM*,10%,?,i
COc1cc2nc(N3CCCN(C)CC3)nc(NC3CCN(C)CC3)c2cc1OC,5%,.,.,.,.,.
SMILES,aSyn yeast inh,FUS yeast rescue,TDP-43 yeast inh,A-T KAP1 phos,Mito fusion act,Abeta yeast res
COc1ccc(OCCCC(=O)Nc2nc(-c3ccccn3)cs2)cc1,2%,i,11µM*,5%,-5%,?
COc1ccccc1CN=c1c([N+](=O)[O-])nn(-c2ccc3c(c2)OCCO3)n1O,6%,i,18µM*,-12%,?,i
O=C(CSc1ncnc2sc3c(c12)CCCC3)Nc1ccc(Oc2ccccc2)cc1,.,i,.,.,.,.
CCCCN(CC)C(=O)c1cc2c(=O)n3cccc(C)c3nc2s1,-2%,i,35µM*,28%,18%,i
Cc1ccc(Cl)cc1NC(=O)c1sc(-n2nc(C)c(Cc3ccc4c(c3)OCO4)c2C)nc1C,.,i,-9%,.,.,i
Cc1ccc2c(c1)c(=O)c1ccccc1n2CCCC(=O)Nc1ccc(Cl)c(Cl)c1,.,i,7%,.,.,i
COc1ccccc1C(=O)NC1=NC(c2ccc(Br)cc2)CC(=O)N1 (stereo not drawn),.,i,19%,.,.,i
S=C(Nc1cccc(Br)c1)c1ccccc1,-11%,i,13µM*,.,?,?
CCCc1nn2c(=O)cc(COC(=O)c3cccc(NC(=O)COc4ccccc4C)c3)nc2s1,.,i,19%,.,.,i
S=C(NCCSCc1ccc(Cl)cc1)Nc1ccccc1,-15%,.,25µM*,3%,0%,i
Cc1cc(SCC(=O)c2ccc3c(c2)OCO3)nc2ccccc12,19%,i,3%,.,11%,i
Cn1c(=O)oc2cc(S(=O)(=O)N3CCCC(C(=O)NCCc4ccccc4)C3)ccc21 (stereo not drawn),.,i,7%,.,.,i
C#CCOC(=O)c1cc(Cl)c(=O)n(Cc2ccc(Cl)cc2Cl)c1,8%,i,20µM*,?,?,i
Cc1ccc2onc(CC(=O)N3CCN(c4ccccc4F)CC3)c2c1,.,i,?,.,.,i
Cc1ccccc1CN1C(=O)c2ccccc2Sc2ccc(C(=O)NC3CCCC3)cc21,.,i,8%,.,.,i
CCOC(=O)N1CCN(S(=O)(=O)c2ccc(C(=O)NNc3nc4c(C)cc(C)cc4s3)cc2)CC1,11%,?,14%,19%,5%,i
COc1cc(C2CC(=O)N(c3ccc(C)c(Cl)c3)C3=C2C(=O)OC3)cc(OC)c1OC (stereo not drawn),.,i,3%,.,.,i
COc1ccc(N2CCN(Cc3nnc(-c4cccc(Br)c4)o3)CC2)cc1,.,i,24%,.,.,i
Cc1cc(C)c(OCC(=O)Nc2nc(-c3ccccn3)cs2)c(C)c1,13µM*,?,-14%,4%,6%,i
c1ccc(-c2nnc3n2N=C(c2ccc4ccccc4c2)CS3)cc1,.,i,.,.,.,.
COc1cccc(NC(=O)c2ccccc2Oc2ccccc2)c1,1%,?,19%,4%,6%,i
CCc1ccccc1N(C)C(=O)c1cn(-c2cccc(OC)c2)c(=O)c2ccccc12,.,i,20µM*,.,.,i
CC(=O)Oc1ccc2nc(/C=C/c3ccccc3)oc(=O)c2c1,0%,i,3.5µM*,11%,-1%,i
CCOC(=O)C1CCN(C(=O)C2CCN(S(=O)(=O)c3cc(Cl)ccc3Cl)CC2)CC1,8%,i,25%,2%,4%,i
Cc1nc2sc(C(=O)NC3CC3)c(N)c2c(C)c1Cl,.,i,.,.,.,.
